In the supplement of paper PMC6555819:

What was measured:
Assay in all cases: PBM binding z-score (relative to random genomic background probes); higher = stronger binding; sequences stand for … in GC…GCGATTGACAGCGTAGAATGAAGG
[1] = tested on: FXR:RXRa (NR concentration 270 nM, RXRa partner concentration 90 nM)
Method in brief: (§1)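 Ligand-free nuclear receptor dimers were bound for 1 h to custom Agilent 4×180K protein-binding microarrays. Detection used antibodies against each partner (one per run). Binding z-scores rest on regression-normalized fluorescence, with random background probes as the reference.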

[2] = tested on: LXRa:RXRa (NR concentration 270 nM, RXRa partner concentration 90 nM)
Method in brief: as §1

[3] = tested on: LXRa homodimer (NR concentration 270 nM)
Method in brief: as §1

[4] = tested on: LXRb:RXRa (NR concentration 270 nM, RXRa partner concentration 90 nM)
Method in brief: as §1

[5] = tested on: LXRb homodimer (NR concentration 270 nM)
Method in brief: as §1

[6] = tested on: PPARa:RXRa (NR concentration 270 nM, RXRa partner concentration 90 nM)
Method in brief: as §1

[7] = tested on: PPARg:RXRa (NR concentration 180 nM, RXRa partner concentration 90 nM)
Method in brief: as §1

[8] = tested on: PPARg:RXRa 270nM:90nM, anti-RXR (NR concentration 270 nM, RXRa partner concentration 90 nM)
Method in brief: as §1

[9] = tested on: PPARg:RXRa 30nM:10nM, anti-RXR (NR concentration 30 nM, RXRa partner concentration 10 nM)
Method in brief: as §1

[10] = tested on: PPARg:RXRa 90nM:30nM, anti-RXR (NR concentration 90 nM, RXRa partner concentration 30 nM)
Method in brief: as §1

[11] = tested on: PPARg:RXRa DBDmut IVT, anti-RXR (DBD mutation: RXRa K156A/R161A, NR concentration 270 nM, RXRa partner concentration 90 nM)
Method in brief: as §1

[12] = tested on: PPARg:RXRa IVT, anti-PPARg (NR concentration 270 nM, RXRa partner concentration 90 nM)
Method in brief: as §1

[13] = tested on: PPARg DBDmut:RXRa IVT, anti-PPARg (DBD mutation: PPARg1 K132A/R137A, NR concentration 270 nM, RXRa partner concentration 90 nM)
Method in brief: as §1

[14] = tested on: PPARg DBDmut IVT, anti-PPARg (DBD mutation: PPARg1 K132A/R137A, NR concentration 270 nM)
Method in brief: as §1

[15] = tested on: PPARg homodimer (NR concentration 180 nM)
Method in brief: as §1

[16] = tested on: PXR:RXRa (NR concentration 270 nM, RXRa partner concentration 90 nM)
Method in brief: as §1

[17] = tested on: PXR homodimer (NR concentration 270 nM)
Method in brief: as §1

[18] = tested on: RARa:RXR (NR concentration 270 nM, RXRa partner concentration 90 nM)
Method in brief: as §1

[19] = tested on: RARa homodimer (NR concentration 270 nM)
Method in brief: as §1

[20] = tested on: RARb:RXRa (NR concentration 270 nM, RXRa partner concentration 90 nM)
Method in brief: as §1

Sequence	PBM binding z-score [1]	PBM binding z-score [2]	PBM binding z-score [3]	PBM binding z-score [4]	PBM binding z-score [5]	PBM binding z-score [6]	PBM binding z-score [7]	PBM binding z-score [8]	PBM binding z-score [9]	PBM binding z-score [10]	PBM binding z-score [11]	PBM binding z-score [12]	PBM binding z-score [13]	PBM binding z-score [14]	PBM binding z-score [15]	PBM binding z-score [16]	PBM binding z-score [17]	PBM binding z-score [18]	PBM binding z-score [19]	PBM binding z-score [20]
AGTCAAAGTTCATCTAGGTGACGTAAGATATGCT	6.84	5.85	5.06	3.69	1.52	4.98	7.01	6.36	3.53	5.48	1.67	4.74	1.64	1.41	3.65	4.98	6.85	3.75	1.44	4.8
GCTGCTAGGGCAACTGATGGTCAGCTAAAGCTCG	-0.599	-0.0812	-0.858	-0.846	-0.673	-0.536	-0.394	-0.642	-1.04	-0.914	2.82	1.23	-0.683	-1.08	-0.93	-0.816	-0.96	-0.619	-1.23	1.56
ACTTACGAGTCAACGAGGTTATAGCACGCGTATA	0.899	1.12	0.413	1.26	0.307	1.73	0.967	0.553	0.564	0.254	-0.235	0.267	1.03	0.64	0.175	1.51	0.513	1.68	-0.00172	0.738
TGTCAAAGATCAAAGGTAACGTAAGTATCCACAC	1.19	1.08	-0.325	1.32	-0.103	2.73	4.17	4.22	2.19	3.68	-0.516	2.24	1.24	1.01	0.484	1.26	-0.19	2.22	0.426	1.02
TTACCAAGGTTAGCTGAGGTCGTTGATCCAACTC	2.11	4.83	0.313	2.51	-0.743	2.24	-0.0441	0.6	0.0802	0.486	0.191	0.594	-0.413	-0.849	0.103	5.71	1.46	2.83	-0.023	2.1
ATATGTAGGTTACTTCCGGGTCATTCAGGCTATG	2.58	5.79	2	3.81	1.01	4.23	5.4	4.83	2.21	4.06	7.27	7	2.25	1.76	2.39	3.68	1.81	3.76	0.485	2.36
ATCGGAAGGTCGACGAGGTGAGTATACACCGTTT	1.65	0.953	-0.358	0.827	-0.58	2.18	1.06	0.751	-0.112	0.452	-0.35	0.996	0.22	-0.4	0.248	1.38	-0.0622	1.66	-0.26	2.51
GCTGCTAGCTCAGGTTGGTCAGCTAACGGGTACG	-0.68	-0.822	-0.914	-0.935	-1.25	-1.08	-0.612	-0.997	-1.04	-0.839	-0.142	-0.678	-1.21	-1.62	-1.31	-0.81	-0.881	-0.76	-2.27	-0.463
TCTTGTAGATCAAGCAAGTTAAGAAAGCCTGAGT	0.00157	-0.0687	-0.36	-0.0255	-0.715	0.295	-0.623	1.01	2.4	1.72	1.73	0.172	-0.613	-0.0624	-0.466	0.15	0.419	0.014	-0.373	0.115
TGAATGAGGTAAAAGATCAGGGAACGTGGCGTCG	0.359	-0.0204	-0.712	-0.13	-0.307	2.5	3.68	5.02	3.41	5.53	0.669	2.02	0.836	-0.202	0.305	-0.0852	-0.139	0.545	-0.524	0.0467
TTACCAAGGTGAAGGTCGTTCATCCCTCTGTAGA	1.75	2.56	0.0622	1.51	-0.519	2.77	3.06	4.13	2.5	3.8	1.8	3.39	-0.313	0.687	0.597	1.9	0.214	1.55	-0.144	2.54
TCATATGGGTAAAGGTGAAAGTCGAACGATATGA	0.574	1.13	-0.287	1.09	-0.607	3.53	5.17	5.52	4.64	5.69	3.36	3.75	1.24	0.532	0.852	0.764	-0.418	1.66	0.221	1.79
TCGAGTAGGTTACTAATGGGGCATTCAGCTTTCT	-0.458	2.4	-0.454	1.24	-0.917	0.717	-0.149	0.701	0.939	0.928	3.02	2.39	0.0923	-0.475	-0.0554	0.00033	-0.441	0.224	-0.684	0.494
TCTGCTAGGTCATTTGGTCAGCTAACGAGCTGCC	4.28	3.21	1.04	2.03	1.81	3.19	1.97	3.11	1.64	2.37	3.73	3.88	3.37	1.7	1.5	1.46	-0.592	2.1	-1.02	3.62
